These results are taken from ChEMBL document CHEMBL2218924, “A broad activity screen in support of a chemogenomic map for kinase signalling research and drug discovery” (Biochem J, 2013).

Test [1] concerns the target T1, CDK3/cyclin E (Homo sapiens) (UniProt P24864+O96020+Q00526). The conditions noted are these: at 1 µM.
Test [2] concerns the target T1, CDK3/cyclin E (Homo sapiens). The conditions noted are these: at 10 µM.
Test [3] has as its target T2, Cyclin-dependent kinase 5/CDK5 activator 1 (Homo sapiens) (UniProt Q00535+Q15078). The conditions noted are these: at 1 µM.
For test [4], the target named is T2, Cyclin-dependent kinase 5/CDK5 activator 1 (Homo sapiens). The conditions noted are these: at 10 µM.
For test [5] the target is unchanged. The conditions noted are these: at 1 µM. The source holds these as a separate data set.
For test [6] the target is unchanged. The conditions noted are these: at 10 µM. The source holds these as a separate data set.
In test [7] the target is T3, CDK6/cyclin D3 (Homo sapiens) (UniProt P30281+Q00534). To be noted: at 1 µM.
Test [8] addresses T3, CDK6/cyclin D3 (Homo sapiens). The conditions noted are these: at 10 µM.
Test [9] has as its target T4, Cyclin-dependent kinase 7/ cyclin H (Homo sapiens) (UniProt P51946+P50613). The conditions noted are these: at 1 µM.
Test [10] addresses T4, Cyclin-dependent kinase 7/ cyclin H (Homo sapiens). The conditions noted are these: at 10 µM.
Test [11] deals with T5, CDK9/cyclin T1 (Homo sapiens) (UniProt O60563+P50750). The conditions noted are these: at 1 µM.
In test [12] the target is T5, CDK9/cyclin T1 (Homo sapiens). To be noted: at 10 µM.
The target in test [13] is T6, Serine/threonine-protein kinase Chk1 (Homo sapiens) (UniProt O14757).
T6 sequence (whole entry): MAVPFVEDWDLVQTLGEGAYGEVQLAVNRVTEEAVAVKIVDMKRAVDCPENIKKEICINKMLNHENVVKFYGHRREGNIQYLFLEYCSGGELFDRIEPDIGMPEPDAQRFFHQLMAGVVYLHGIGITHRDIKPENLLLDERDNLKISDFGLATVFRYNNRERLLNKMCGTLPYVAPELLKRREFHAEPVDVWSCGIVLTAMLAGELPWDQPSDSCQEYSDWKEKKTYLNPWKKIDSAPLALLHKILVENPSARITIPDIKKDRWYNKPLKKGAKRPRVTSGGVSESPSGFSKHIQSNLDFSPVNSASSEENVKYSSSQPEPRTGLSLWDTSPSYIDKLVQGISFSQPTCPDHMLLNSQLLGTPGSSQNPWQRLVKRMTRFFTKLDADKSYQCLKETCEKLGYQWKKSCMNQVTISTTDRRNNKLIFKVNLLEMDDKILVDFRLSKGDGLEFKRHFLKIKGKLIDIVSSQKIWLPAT
The conditions noted are these: at 1 µM.

The target of test [14] is T6, Serine/threonine-protein kinase Chk1 (Homo sapiens). The conditions noted are these: at 10 µM.
For test [15], the target named is Serine/threonine-protein kinase Chk2 (Homo sapiens) (UniProt O96017). To be noted: at 1 µM.
Serine/threonine-protein kinase Chk2 (Homo sapiens), sequence (O96017 whole entry): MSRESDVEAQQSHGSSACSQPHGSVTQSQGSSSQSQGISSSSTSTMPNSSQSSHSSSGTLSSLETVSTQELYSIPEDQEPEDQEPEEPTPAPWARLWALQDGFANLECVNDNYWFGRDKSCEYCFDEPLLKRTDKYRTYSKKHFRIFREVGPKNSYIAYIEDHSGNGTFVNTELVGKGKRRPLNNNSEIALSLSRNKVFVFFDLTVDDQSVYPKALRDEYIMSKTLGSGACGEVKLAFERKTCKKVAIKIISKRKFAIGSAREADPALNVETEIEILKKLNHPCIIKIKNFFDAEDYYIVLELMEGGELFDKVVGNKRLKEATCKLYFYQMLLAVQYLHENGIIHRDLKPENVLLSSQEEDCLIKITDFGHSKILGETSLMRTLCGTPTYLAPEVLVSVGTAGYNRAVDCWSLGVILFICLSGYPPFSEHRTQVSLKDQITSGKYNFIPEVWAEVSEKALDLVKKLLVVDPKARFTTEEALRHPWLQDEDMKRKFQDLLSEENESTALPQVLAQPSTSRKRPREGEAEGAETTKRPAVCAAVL
Test [16] has the same target. To be noted: at 10 µM.
Test [17] addresses Casein kinase I isoform gamma-1 (Homo sapiens) (UniProt Q9HCP0). To be noted: at 1 µM.
Test [18] has the same target. The conditions noted are these: at 10 µM.
The target of test [19] is Casein kinase I isoform delta (Homo sapiens) (UniProt P48730). To be noted: at 1 µM.
Casein kinase I isoform delta (Homo sapiens), sequence (P48730 whole entry, looked up, canonical isoform): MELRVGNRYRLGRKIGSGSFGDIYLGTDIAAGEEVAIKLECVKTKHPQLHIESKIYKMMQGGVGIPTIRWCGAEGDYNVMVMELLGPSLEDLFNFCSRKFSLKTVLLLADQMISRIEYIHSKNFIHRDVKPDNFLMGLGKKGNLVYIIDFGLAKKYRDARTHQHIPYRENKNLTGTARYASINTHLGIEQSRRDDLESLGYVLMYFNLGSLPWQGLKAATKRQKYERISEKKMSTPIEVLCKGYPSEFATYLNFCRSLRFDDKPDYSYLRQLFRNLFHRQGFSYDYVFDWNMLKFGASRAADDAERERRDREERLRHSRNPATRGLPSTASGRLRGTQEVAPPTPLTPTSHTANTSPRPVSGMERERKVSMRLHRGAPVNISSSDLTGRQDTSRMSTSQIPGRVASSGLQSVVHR
The target is the same in test [20]. The conditions noted are these: at 10 µM.

T2 sequence (Q00535 whole entry): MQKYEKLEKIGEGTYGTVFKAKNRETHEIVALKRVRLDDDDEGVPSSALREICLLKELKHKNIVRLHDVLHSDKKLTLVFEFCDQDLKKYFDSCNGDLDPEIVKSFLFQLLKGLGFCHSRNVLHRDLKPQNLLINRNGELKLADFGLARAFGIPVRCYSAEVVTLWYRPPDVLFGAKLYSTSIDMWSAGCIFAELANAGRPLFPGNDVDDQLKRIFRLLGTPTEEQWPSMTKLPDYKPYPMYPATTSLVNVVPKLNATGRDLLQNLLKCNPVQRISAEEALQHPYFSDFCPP
T2 sequence (Q15078 99-307 partner limits assumed): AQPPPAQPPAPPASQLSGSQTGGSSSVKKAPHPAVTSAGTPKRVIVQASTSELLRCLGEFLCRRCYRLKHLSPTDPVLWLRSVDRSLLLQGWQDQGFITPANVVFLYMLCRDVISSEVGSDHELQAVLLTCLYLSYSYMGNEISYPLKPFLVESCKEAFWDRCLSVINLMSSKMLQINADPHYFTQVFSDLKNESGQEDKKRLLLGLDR
T1 sequence (O96020 whole entry, looked up): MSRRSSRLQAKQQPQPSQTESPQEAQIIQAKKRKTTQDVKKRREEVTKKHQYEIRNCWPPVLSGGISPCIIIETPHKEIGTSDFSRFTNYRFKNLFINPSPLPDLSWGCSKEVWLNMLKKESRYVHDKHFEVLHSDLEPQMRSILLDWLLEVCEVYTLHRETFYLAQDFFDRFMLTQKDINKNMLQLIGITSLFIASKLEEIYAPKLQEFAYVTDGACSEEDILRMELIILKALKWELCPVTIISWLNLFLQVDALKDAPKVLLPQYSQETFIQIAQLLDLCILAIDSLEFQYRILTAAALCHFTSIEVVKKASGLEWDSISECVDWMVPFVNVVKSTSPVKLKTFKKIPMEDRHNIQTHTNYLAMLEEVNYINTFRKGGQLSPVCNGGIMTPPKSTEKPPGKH
T1 sequence (P24864 whole entry, looked up): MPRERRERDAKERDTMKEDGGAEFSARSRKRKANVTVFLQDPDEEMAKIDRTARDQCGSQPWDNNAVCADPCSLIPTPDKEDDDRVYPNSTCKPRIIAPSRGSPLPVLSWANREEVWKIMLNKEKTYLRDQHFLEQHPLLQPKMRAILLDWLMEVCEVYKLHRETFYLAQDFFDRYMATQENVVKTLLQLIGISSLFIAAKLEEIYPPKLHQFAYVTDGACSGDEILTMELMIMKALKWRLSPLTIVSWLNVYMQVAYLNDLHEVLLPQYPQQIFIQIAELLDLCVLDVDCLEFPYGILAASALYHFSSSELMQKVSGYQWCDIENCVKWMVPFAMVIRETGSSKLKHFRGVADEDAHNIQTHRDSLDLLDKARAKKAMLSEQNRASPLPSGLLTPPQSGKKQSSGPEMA
T1 sequence (Q00526 whole entry, looked up): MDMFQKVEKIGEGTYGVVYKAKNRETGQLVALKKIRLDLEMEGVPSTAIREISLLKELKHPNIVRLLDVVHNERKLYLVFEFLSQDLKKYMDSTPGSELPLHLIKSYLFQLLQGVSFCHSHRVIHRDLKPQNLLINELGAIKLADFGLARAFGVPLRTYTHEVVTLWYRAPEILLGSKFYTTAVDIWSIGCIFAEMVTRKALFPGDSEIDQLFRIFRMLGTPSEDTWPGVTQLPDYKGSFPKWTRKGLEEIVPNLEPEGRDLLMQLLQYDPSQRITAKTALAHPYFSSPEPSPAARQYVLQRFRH
Casein kinase I isoform gamma-1 (Homo sapiens), sequence (Q9HCP0 whole entry, looked up, canonical isoform): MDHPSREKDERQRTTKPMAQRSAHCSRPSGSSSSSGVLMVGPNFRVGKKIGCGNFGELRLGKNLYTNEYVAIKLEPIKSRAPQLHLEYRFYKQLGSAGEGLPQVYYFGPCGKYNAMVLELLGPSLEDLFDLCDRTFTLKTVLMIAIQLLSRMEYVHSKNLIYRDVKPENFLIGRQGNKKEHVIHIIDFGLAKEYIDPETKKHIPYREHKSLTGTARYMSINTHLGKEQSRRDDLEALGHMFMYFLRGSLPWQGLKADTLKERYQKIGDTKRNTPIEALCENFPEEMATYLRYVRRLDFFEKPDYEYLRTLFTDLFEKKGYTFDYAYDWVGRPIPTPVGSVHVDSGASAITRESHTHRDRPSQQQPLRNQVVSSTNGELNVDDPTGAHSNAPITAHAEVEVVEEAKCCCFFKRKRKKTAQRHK

Turning to `C[S+]([O-])c1ccc(-c2nc(-c3ccc(F)cc3)c(-c3ccncc3)[nH]2)cc1` (centres undefined), the residual activity in [1] is 108%; in [2] it was 93%; in test [3], 117%; in [4], 121%; in test [5], 120%; in [6], 100%. Besides, the residual activity in test [7] worked out at 116%; in test [8] it was 111%; in [9] it was 118%; in test [10], 100%; in test [11], 98%; in [12], 108%. Besides, the residual activity in [13] was found to be 104%; in test [14], 97%; in test [15] it was 90%; in test [16], 90%; in test [17] it was 119%; in [18], 61%.
As to `COc1ccc2c(c[n+](C)c3c4cc5c(cc4ccc23)OCO5)c1OC`, the residual activity in [2] came out at 85%; in [5], 89%; in test [6] it was 91%; in [8], 82%; in test [9], 87%; in [13], 86%. The residual activity in test [14] worked out at 99%; in test [15], 73%; in test [16] it was 90%; in test [17], 80%; in test [18], 71%.
As for `CC(C)(C)c1cc(C=C(C#N)C#N)cc(Br)c1O`, the residual activity in test [1] is 109%; in test [2], 103%; in test [3], 107%; in [4], 113%; in test [5], 96%; in [7], 113%. Further, the residual activity in [8] turned out to be 101%; in test [13], 105%; in test [14] it was 105%; in test [15], 96%; in [16], 99%; in test [17], 104%. The values for the residual activity in [18], in test [19] and in [20] were 97%, 99% and 48%, respectively.
Turning to `O=C1Nc2ccc3ncsc3c2/C1=C/c1c[nH]cn1`, the residual activity in test [1] is 1%; in [2], -1%; in [3], 1%; in [4], 0%; in test [5], 1%; in test [6], -1%. Also, the residual activity was found to be 10% in test [7]; 4% in [8]; 15% in test [9]; 3% in [10]; 5% in test [11]; 3% in [12]. Also, the residual activity in test [13] was found to be 35%; in [14] it was 8%; in [15], 50%; in [16] it was 15%; in test [17] it was 70%; in [18], 28%. For the same molecule, the residual activity in test [19] was 23%; in test [20], 4%.
Consider `CN[C@@H]1C[C@H]2O[C@@](C)([C@@H]1OC)n1c3ccccc3c3c4c(c5c6ccccc6n2c5c31)C(=O)NC4`, for which the residual activity in test [4] came out at 2%; in test [19] it was 77%; in test [20] it was 46%.
`CCn1cnc2c(Nc3cccc(Cl)c3)nc(N[C@@H]3CCCC[C@@H]3N)nc21`: the residual activity in test [1] is 6%; in test [2], 0%; in test [3], 1%; in test [4] it was 0%; in test [5], 0%; in [6], -1%. Besides, the residual activity is 82% in test [7]; 31% in test [8]; 5% in test [9]; -1% in [10]; 8% in test [11]; 0% in test [12]. Also, the residual activity in test [13] is 83%; in test [14] it was 28%; in test [15], 59%; in test [16], 12%; in [17], 30%; in [18], 6%. The figures for the residual activity in test [19] and in test [20] were 89% and 51%, respectively.
In the case of `COc1cc2ncnc(Nc3ccc(OCc4ccccc4)cc3)c2cc1OC`, the residual activity in test [1] was determined as 110%; in test [2], 100%; in [3] it was 106%; in test [4], 83%; in test [5] it was 111%; in test [6] it was 102%. The residual activity was 117% in test [7]; 100% in [8]; 88% in test [9]; 96% in test [10]; 100% in test [11]; 87% in test [12]. In addition, the residual activity in test [13] was found to be 101%; in test [14], 87%; in test [15], 8%; in test [16], 3%; in test [17] it was 95%; in test [18], 95%. In addition, the results for the residual activity in test [19] and in test [20] were 77% and 79%, respectively.
Regarding `O=C1c2ccccc2-c2nc3nnnn3nc21`, the values for the residual activity in [7], in [8] and in test [10] were 103%, 101% and 129%, respectively.
As for `O=[N+]([O-])/C=C/c1ccc2c(c1)OCO2`, the residual activity in test [1] was 87%; in test [2] it was 88%; in [3], 97%; in [4], 106%; in [5] it was 91%; in test [6] it was 96%. The residual activity in [7] came to 99%; in [8], 98%; in test [9], 81%; in test [10] it was 119%; in test [11] it was 112%; in test [12] it was 100%. Besides, the residual activity in [13] stood at 85%; in [14], 101%; in test [15], 85%; in test [16], 85%; in [17], 83%; in test [19], 98%. For the same molecule, the residual activity in test [20] was determined as 113%.
